# Reference: PubChem BioAssay (Tox21)
# Unmarked numbers belong to inactive results. Records with an inconclusive call do not appear. Entries that show only a call come without a potency. Active and inactive are the calls of the source. Unless noted, calls follow the shape of the dose curve; as a rule, active = well fitted curve in the direction sought with a large enough effect in the repeat runs; inconclusive = weak or mixed curves; inactive = no such curve, though single readings can be large; an effect the other way counts as inactive or inconclusive.
# What was measured:
# [1] = qHTS assay to test for compound auto fluorescence at 535 nm (green) in HEK293 cells (AID 720680); conditions: green autofluorescence 485/535 nm; series mostly up to 91.3 µM
# [2] = qHTS assay to test for compound auto fluorescence at 460 nm (blue) in HEK293 cell free culture (AID 720681); conditions: cell-free medium, autofluorescence 405/460 nm (blue); series mostly up to 91.3 µM
# Outline: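 Blue fluorescence (Ex 405/Em 460 nm, triamterene-equivalent) was read immediately after pin transfer of compound or DMSO into medium (DMEM, 10% FBS) without cells.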
# [3] = qHTS assay to test for compound auto fluorescence at 535 nm (green) in HEK293 cell free culture (AID 720682); conditions: cell-free medium, green autofluorescence 485/535 nm, hits give high values; series mostly up to 91.3 µM
# Outline: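 Each library compound, or DMSO control, is added by pintool to medium alone, comprising DMEM and 10% FBS. Emission at 535 nm following 485 nm excitation is quantified against fluorescein.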
# [4] = qHTS assay to test for compound auto fluorescence at 590 nm (red) in HEK293 cell free culture (AID 720683); conditions: cell-free medium autofluorescence, Ex540/Em590 red; series mostly up to 91.3 µM
# Outline: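 Red-channel autofluorescence of compounds in culture medium (DMEM, 10% FBS), no cells, measured at 540/590 nm. Rose Bengal sodium is the reference fluorophore for equivalence.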
# [5] = qHTS assay to test for compound auto fluorescence at 590 nm (red) in HepG2 cell free culture (AID 720684); conditions: cell-free medium autofluorescence, red 540/590 nm; series mostly up to 91.3 µM
# Outline: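 Plate contents were MEM with 10% FBS plus test compound or DMSO, no cells. Fluorescence was recorded with 540 nm excitation and 590 nm emission.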
# [6] = qHTS assay to test for compound auto fluorescence at 460 nm (blue) in HepG2 cell free culture (AID 720685); conditions: Cell-free culture medium, blue autofluorescence 405/460 nm; series mostly up to 91.3 µM
# Outline: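 Compound (23 nL) or DMSO pinned into cell-free MEM with 10% FBS; blue fluorescence read at 405/460 nm excitation/emission, expressed as auto-fluorescence equivalency to triamterene.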
# [7] = qHTS assay to test for compound auto fluorescence at 535 nm (green) in HepG2 cell free culture (AID 720686); conditions: Cell-free medium, green autofluorescence 485/535 nm; series mostly up to 91.3 µM
# [8] = qHTS assay to test for compound auto fluorescence at 460 nm (blue) in HepG2 cells (AID 720687); conditions: autofluorescence 405/460 nm, 1 h; series mostly up to 91.3 µM
# Outline: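 Blue-channel autofluorescence (Ex/Em 405/460 nm, triamterene-equivalent) was measured after 1 hr compound exposure at 37 C, 5% CO2. Cells were HepG2, plated overnight at 37 C in MEM plus 10% FBS.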
# [9] = target: Glucocorticoid receptor (Homo sapiens) (UniProt P04150); test: qHTS assay to identify small molecule antagonists of the glucocorticoid receptor (GR) signaling pathway (AID 720692; active = well fitted inhibition curve with a large enough effect in the signal ratio in the repeat runs, not every such curve was filed as active; the % refers to the signal ratio); conditions: GR-bla HeLa, beta-lactamase FRET ratio, dexamethasone-stimulated, 18 h; series mostly up to 58.5 µM
# Glucocorticoid receptor (Homo sapiens), sequence (P04150 whole entry, looked up): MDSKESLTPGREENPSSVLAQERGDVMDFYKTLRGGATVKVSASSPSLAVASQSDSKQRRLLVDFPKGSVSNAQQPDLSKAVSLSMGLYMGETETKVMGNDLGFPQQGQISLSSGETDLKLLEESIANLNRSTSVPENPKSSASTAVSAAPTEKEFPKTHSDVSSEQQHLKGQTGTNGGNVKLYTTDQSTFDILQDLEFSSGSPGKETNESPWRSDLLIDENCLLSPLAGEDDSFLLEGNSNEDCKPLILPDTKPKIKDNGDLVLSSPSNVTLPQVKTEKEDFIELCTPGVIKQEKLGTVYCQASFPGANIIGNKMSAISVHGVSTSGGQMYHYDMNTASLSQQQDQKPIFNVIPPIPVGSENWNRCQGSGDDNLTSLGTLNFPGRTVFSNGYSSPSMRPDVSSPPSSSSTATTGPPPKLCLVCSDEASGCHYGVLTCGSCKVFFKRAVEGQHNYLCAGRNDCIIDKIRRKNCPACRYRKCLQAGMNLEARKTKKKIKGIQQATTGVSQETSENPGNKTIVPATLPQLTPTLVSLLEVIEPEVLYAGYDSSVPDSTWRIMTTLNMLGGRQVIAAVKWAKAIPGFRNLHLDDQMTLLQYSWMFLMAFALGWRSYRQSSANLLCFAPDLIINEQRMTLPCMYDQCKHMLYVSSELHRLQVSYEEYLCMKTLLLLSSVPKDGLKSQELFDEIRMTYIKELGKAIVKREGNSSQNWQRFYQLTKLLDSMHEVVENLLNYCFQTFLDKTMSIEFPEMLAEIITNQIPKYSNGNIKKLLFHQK
# Outline: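 Fluorescence from cleaved LiveBLAzer B/G FRET substrate reports GRE-driven beta-lactamase in HeLa cells; compounds are tested against 5 nM dexamethasone (final) over 18 h at 37 C, substrate incubation 2 h at room temperature.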
# [10] = qHTS assay to identify small molecule antagonists of the glucocorticoid receptor (GR) signaling pathway - cell viability counter screen (AID 720693); conditions: GR-bla HeLa viability, CellTiter-Glo luminescence, 18 h, with 5 nM dexamethasone present; series mostly up to 58.5 µM; also: nearly all actives have a fitted effect of over 55% in size; also: potency is read from the fitted curve at half-maximal effect
# [11] = qHTS assay for identifying genotoxic compounds that show differential cytotoxicity against isogenic chicken DT40 cell lines with known DNA damage response pathways - wild type cell line (AID 743012); conditions: DT40 wild type chicken cells viability, CellTiter-Glo, 40 h; series mostly up to 68.4 µM; also: nearly all actives have a fitted effect of over 60% in size; also: potency is read from the fitted curve at half-maximal effect
# Outline: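 Quantitative HTS on parental DT40 cells: 40 h compound treatment at 37 C/5% CO2, with viability then determined by CellTiter-Glo luminescence. Values serve as the DNA repair-proficient reference for differential cytotoxicity.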
# [12] = qHTS assay for identifying genotoxic compounds that show differential cytotoxicity against isogenic chicken DT40 cell lines with known DNA damage response pathways - Rad54/Ku70 mutant cell line (AID 743015); conditions: DT40 Rad54/Ku70 mutant viability, CellTiter-Glo, 40 h; series mostly up to 66.8 µM; also: nearly all actives have a fitted effect of over 60% in size; also: potency is read from the fitted curve at half-maximal effect
# [13] = qHTS assay to identify small molecule antagonists of the androgen receptor (AR) signaling pathway - cell viability counter screen (AID 743033; also: nearly all actives have a fitted effect of over 45% in size); conditions: AR-bla HEK293 viability, CellTiter-Glo luminescence, 16 h; series mostly up to 58.5 µM
# [14] = qHTS assay to identify small molecule antagonists of the androgen receptor (AR) signaling pathway using the MDA cell line - cell viability counter screen (AID 743041; also: nearly all actives have a fitted effect of over 45% in size); conditions: MDA-kb2 viability, CellTiter-Fluor, 16 h, cells co-treated with R1881 androgen agonist; series mostly up to 70.3 µM
# Outline: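 R1881-driven MDA-kb2 AR-luc cells, 3,000/well, were dosed with library compounds for 16 h; cell health came from CellTiter-Fluor fluorescence in the reporter wells.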
# [15] = target: Glucocorticoid receptor (Homo sapiens) (UniProt P04150); test: qHTS assay to identify small molecule agonists of the glucocorticoid receptor (GR) signaling pathway (AID 720691; active = well fitted activation curve with a large enough effect in the signal ratio in the repeat runs, not every such curve was filed as active; the % refers to the signal ratio); conditions: GR-bla HeLa, beta-lactamase reporter ratio, 18 h; series mostly up to 62.4 µM
# Outline: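 Beta-lactamase reporter activity, read as fluorescence intensity, was measured in GR-bla HeLa cells exposed to compounds for 18 h at 37 C and then loaded with LiveBLAzer B/G FRET substrate for 2 h at room temperature.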
# [16] = qHTS assay for identifying genotoxic compounds that show differential cytotoxicity against isogenic chicken DT40 cell lines with known DNA damage response pathways - Rev3 mutant cell line (AID 743014); conditions: chicken DT40 Rev3-/- viability, CellTiter-Glo, 40 h; series mostly up to 68.4 µM; also: nearly all actives have a fitted effect of over 55% in size; also: potency is read from the fitted curve at half-maximal effect
# [17] = target: Androgen receptor (Homo sapiens) (UniProt P10275); test: qHTS assay to identify small molecule agonists of the androgen receptor (AR) signaling pathway using the MDA cell line (AID 743040; also: nearly all actives have a fitted effect of over 20% in size); conditions: MDA-kb2 AR-luc cells, MMTV luciferase, 16 h, hits give high values; series mostly up to 70.3 µM
# Androgen receptor (Homo sapiens), sequence (P10275 whole entry, looked up): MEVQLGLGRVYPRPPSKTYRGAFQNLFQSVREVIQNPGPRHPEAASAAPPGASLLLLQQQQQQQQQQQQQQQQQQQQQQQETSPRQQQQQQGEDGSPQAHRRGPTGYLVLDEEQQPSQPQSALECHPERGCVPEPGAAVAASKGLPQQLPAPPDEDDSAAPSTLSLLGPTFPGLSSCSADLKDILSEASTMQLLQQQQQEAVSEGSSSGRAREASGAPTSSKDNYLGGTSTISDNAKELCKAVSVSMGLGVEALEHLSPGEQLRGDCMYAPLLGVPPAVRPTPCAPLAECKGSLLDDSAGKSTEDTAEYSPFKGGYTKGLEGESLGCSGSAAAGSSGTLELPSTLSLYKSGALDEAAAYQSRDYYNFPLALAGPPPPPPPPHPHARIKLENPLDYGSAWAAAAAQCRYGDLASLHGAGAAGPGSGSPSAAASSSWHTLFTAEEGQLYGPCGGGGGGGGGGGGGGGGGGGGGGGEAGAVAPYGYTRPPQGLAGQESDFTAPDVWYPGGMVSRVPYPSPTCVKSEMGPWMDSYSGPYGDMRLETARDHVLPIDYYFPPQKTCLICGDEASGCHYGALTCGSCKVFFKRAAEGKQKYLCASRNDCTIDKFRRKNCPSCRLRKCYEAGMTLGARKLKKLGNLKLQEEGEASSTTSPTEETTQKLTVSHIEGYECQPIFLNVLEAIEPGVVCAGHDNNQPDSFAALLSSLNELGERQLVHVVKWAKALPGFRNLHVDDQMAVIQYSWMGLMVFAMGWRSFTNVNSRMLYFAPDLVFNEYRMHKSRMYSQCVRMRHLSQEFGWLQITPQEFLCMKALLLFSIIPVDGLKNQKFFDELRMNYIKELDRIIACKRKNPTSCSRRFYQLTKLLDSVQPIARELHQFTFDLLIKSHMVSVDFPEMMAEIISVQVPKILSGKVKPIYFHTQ
# Outline: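 After a 5 h incubation at 37C and 0% CO2, MDA-kb2 reporter cells were dosed with compounds in DMSO and kept 16 h under the same conditions. Luciferase activity was then read as luminescence with ONE-Glo.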
# [18] = target: Androgen receptor (Homo sapiens) (UniProt P10275); test: qHTS assay to identify small molecule antagonists of the androgen receptor (AR) signaling pathway (AID 743035; active = well fitted inhibition curve with a large enough effect in the signal ratio in the repeat runs, not every such curve was filed as active; the % refers to the signal ratio); conditions: HEK293 AR-UAS-bla, R1881-stimulated, beta-lactamase FRET, 16 h; series mostly up to 58.5 µM
# Outline: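 Cell line: GeneBLAzer AR-UAS-bla GripTite (HEK293). Stimulus: R1881 added after compound. Exposure: 16 h, 37C, 5% CO2. Readout: LiveBLAzer B/G FRET fluorescence after 2 h at room temperature.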
# [19] = target: Androgen receptor (Homo sapiens) (UniProt P10275); test: qHTS assay to identify small molecule agonists of the androgen receptor (AR) signaling pathway (AID 743036; active = well fitted activation curve with a large enough effect in the signal ratio in the repeat runs, with a control signal flat, not every such curve was filed as active; the % refers to the signal ratio); conditions: HEK293 AR-UAS-bla GripTite, beta-lactamase FRET ratio, 16 h; series mostly up to 62.4 µM
# Outline: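 Following a 4 h settling period, AR-UAS-bla HEK293 cells were dosed with compounds for 16 h at 37C. A 2 h room-temperature incubation with LiveBLAzer B/G FRET substrate preceded the fluorescence measurement.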
# [20] = target: Androgen receptor (Homo sapiens) (UniProt P10275); test: qHTS assay to identify small molecule antagonists of the androgen receptor (AR) signaling pathway using the MDA cell line (AID 743042; also: nearly all actives have a fitted effect of over 55% in size); conditions: MDA-kb2 AR-luc, MMTV luciferase, R1881 antagonist, 16 h; series mostly up to 70.3 µM
# Outline: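 Antagonist mode: compounds plus R1881 agonist added to MDA-kb2 AR-luc cells, incubated 16 h at 37C. Luciferase reporter luminescence quantified, with multiplexed CellTiter-Fluor readout for cell viability.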
Structure (SMILES),outcome [1],Potency [2],outcome [3],outcome [4],outcome [5],outcome [6],outcome [7],outcome [8],Potency [9],Potency [10],Potency [11],Potency [12],Potency [13],Potency [14],Potency [15],Potency [16],outcome [17],Potency [18],outcome [19],Potency [20]
C[C@@H](O)[C@H]1C(=O)N2C(C(=O)O)=C(S[C@@H]3CN[C@H](CNS(N)(=O)=O)C3)[C@H](C)[C@H]12,inactive,inactive,inactive,inactive,inactive,inactive,inactive,inactive,inactive,inactive,inactive,inactive,inactive,inactive,–,–,–,–,–,–
NCCOCCOCCN,inactive,inactive,inactive,inactive,inactive,inactive,inactive,inactive,–,–,–,24.3 µM (active),–,–,inactive,24.3 µM (active),inactive,–,–,–
Cc1c(N=C=O)cccc1N=C=O,inactive,inactive,inactive,inactive,inactive,inactive,inactive,inactive,inactive,inactive,–,inactive,inactive,–,–,inactive,inactive,inactive,inactive,inactive
CC(C)C/C=C(\C=O)c1ccccc1,inactive,inactive,inactive,inactive,inactive,inactive,inactive,inactive,–,inactive,inactive,–,inactive,inactive,–,–,–,–,–,–
CC1=C(C)C(=O)C(CCCCC#CCCCC#CCO)=C(C)C1=O,inactive,inactive,inactive,inactive,inactive,inactive,–,inactive,inactive,inactive,–,11.9 µM (active),inactive,inactive,inactive,10.6 µM (active),–,–,–,–
O=C(O)c1cc(C(=O)O)cc([N+](=O)[O-])c1,inactive,inactive,inactive,inactive,inactive,inactive,–,inactive,inactive,inactive,inactive,inactive,inactive,inactive,inactive,inactive,–,–,–,–
CC(=O)CC/C=C(\C)CC/C=C(\C)CC/C=C(\C)CCC=C(C)C,inactive,inactive,inactive,inactive,inactive,inactive,inactive,inactive,–,inactive,–,inactive,inactive,inactive,–,inactive,–,–,–,–
O=P(c1ccccc1)(c1ccccc1)c1ccccc1,inactive,inactive,inactive,inactive,inactive,inactive,inactive,inactive,–,inactive,–,61.1 µM (active),inactive,inactive,–,61.1 µM (active),–,–,–,–
O=C(N[C@@H](Cc1ccccc1)[C@@H](O)C(=O)N1C[C@@H](O)[C@@H](O)C1)c1cc2cc(Cl)ccc2[nH]1,inactive,inactive,inactive,inactive,inactive,inactive,inactive,inactive,–,inactive,–,–,–,inactive,–,–,–,–,–,–
C(/C=C/C=C/Nc1ccccc1)=Nc1ccccc1,inactive,inactive,inactive,inactive,inactive,inactive,inactive,inactive,–,inactive,inactive,–,inactive,inactive,–,inactive,–,–,–,–
C[Si](C)(C)O[Si](C)(C)O[Si](C)(C)C,inactive,inactive,inactive,inactive,inactive,inactive,inactive,inactive,–,inactive,inactive,inactive,inactive,inactive,–,inactive,–,–,–,–
O=[N+]([O-])c1cccc(I)c1,inactive,inactive,inactive,inactive,inactive,inactive,–,inactive,inactive,inactive,inactive,inactive,inactive,inactive,inactive,inactive,–,–,–,–
CCn1nc(Cc2ccccc2)cc1C1CCN(C[C@H]2C[C@H](N(C)[C@@H](C(=O)O)C(C)C)C[C@@H]2c2cccc(F)c2)CC1,inactive,inactive,inactive,inactive,inactive,inactive,–,inactive,inactive,inactive,61.1 µM (active),24.3 µM (active),inactive,inactive,inactive,61.1 µM (active),–,–,–,–
CC(C)Cc1nccs1,inactive,inactive,inactive,inactive,inactive,inactive,inactive,inactive,–,inactive,–,inactive,inactive,inactive,–,inactive,–,–,–,–
Cc1ccccc1CCO,inactive,inactive,inactive,inactive,inactive,inactive,inactive,inactive,–,inactive,inactive,inactive,inactive,inactive,–,inactive,–,–,–,–
CC1(C)C(=O)NC(=O)N1CO,inactive,inactive,inactive,inactive,inactive,inactive,inactive,inactive,–,inactive,inactive,inactive,inactive,inactive,–,inactive,–,–,–,–
C=CC(C)CCC=C(C)C (configuration not stated),inactive,inactive,inactive,inactive,inactive,inactive,–,inactive,–,inactive,inactive,inactive,inactive,inactive,inactive,inactive,–,–,–,–
Cc1cc(C)c(C)c(O)c1,inactive,inactive,inactive,inactive,inactive,inactive,inactive,inactive,–,inactive,inactive,inactive,inactive,inactive,–,inactive,–,–,–,–
CC(Cc1ccccc1)(NC(=O)CN)c1ccccc1 (configuration not stated),inactive,inactive,inactive,inactive,inactive,inactive,inactive,inactive,–,inactive,–,–,inactive,inactive,–,inactive,–,–,–,–
CC(C)=CCC[C@H](C)CCO,inactive,inactive,inactive,inactive,inactive,inactive,inactive,inactive,–,inactive,–,19.3 µM (active),inactive,inactive,–,48.6 µM (active),–,–,–,–
CCCCCCCCCCCCSCCOCCO,inactive,inactive,inactive,inactive,inactive,inactive,–,inactive,inactive,inactive,–,inactive,inactive,inactive,inactive,inactive,–,–,–,–
CCCCCCCCCCCCSC#N,inactive,inactive,inactive,inactive,inactive,inactive,inactive,inactive,–,inactive,–,inactive,inactive,inactive,–,inactive,–,–,–,–
CCCC1CCCC(=O)O1 (configuration not stated),inactive,inactive,inactive,inactive,inactive,inactive,–,inactive,–,inactive,inactive,inactive,inactive,–,inactive,inactive,–,–,–,–
CC1(COc2ccc(CC3SC(=O)NC3=O)cc2)CCCCC1 (configuration not stated),inactive,inactive,inactive,inactive,inactive,inactive,inactive,inactive,–,23.9 µM (active),–,11.9 µM (active),inactive,–,–,23.7 µM (active),–,–,–,–
Nc1ccc(C(=O)Oc2ccccc2)c(O)c1,inactive,inactive,inactive,inactive,inactive,inactive,–,inactive,inactive,inactive,–,29.8 µM (active),inactive,inactive,inactive,inactive,–,–,–,–
